From PubChem BioAssay AID504690 (Sanford-Burnham Center for Chemical Genomics, 2011)
Out of some 350,000 compounds screened, about 2,700 (0.77%) were called active. The sample as a whole holds a higher share of actives than the screen did. A number with no mark means an inactive call.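 The calls were made as follows: active = inhibition reaching at least a set limit at 20 µM in the primary screen (cut at about 59% in these data); inactive = the rest.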

The molecules below were run on glucose-6-phosphate dehydrogenase-6-phosphogluconolactonase (Plasmodium falciparum 3D7) (assay: inhibition of malaria parasite G6PD (PfGluPho) – biochemical, fluorescence intensity, uHTS, primary screen (AID 504690;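 also: 0% = DMSO wells with substrate and 100% = DMSO wells lacking glucose-6-phosphate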)). Settings: PfGluPho enzyme, NADPH resazurin-diaphorase fluorescence; at 20 µM; hits give high values.

Compound | inhibition
O=C(Nc1cccc(S(=O)(=O)N2CCCCC2)c1)c1cncc(Br)c1 | 9.89%
O=C(NCCc1ccccc1)C(=O)NCC1OCCN1S(=O)(=O)c1cccs1 (configuration not stated) | -3.06%
Cc1cc(C)n2nc(CNS(=O)(=O)c3c(F)c(F)c(F)c(F)c3F)nc2n1 | -12.8%
COc1cc(C(=S)NCc2ccccc2)cc(Br)c1O | 66.8% (active)
CC(=O)N1CC[n+]2c(-c3ccc([N+](=O)[O-])cc3)csc21 | 60.6% (active)
O=C(O)C(=Cc1ccc([N+](=O)[O-])cc1)CCc1ccccc1 | -27.5%
COc1ccc([N+](=O)[O-])cc1N(CC(O)Cn1nnc2ccccc21)S(=O)(=O)c1ccc(C)cc1 (configuration not stated) | -4.47%
O=C1/C(=C\c2ccc([N+](=O)[O-])cc2)CS(=O)(=O)C/C1=C/c1ccc([N+](=O)[O-])cc1 | 77.6% (active)
COCC(C)NC(=O)CSc1nc2nn(-c3ccccc3)c(=O)c-2c2n1CCCCC2 (configuration not stated) | -8.52%
COc1c(O)cccc1-c1nnn(CCC(=O)OCC(=O)c2ccccc2)n1 | 6.47%
Cc1ccccc1OCC(=O)Nc1nnc(S(=O)(=O)N2CCCC2)s1 | -10.3%
O=C(Nc1nnc(-c2ccccc2)o1)c1cccc(S(=O)(=O)N2CCOCC2)c1 | 0.98%
CC1CCC(CN2CCN=C2N(C)C)CC1 (configuration not stated) | -9.19%
CC1CCCN(S(=O)(=O)c2ccc(N(C(=O)c3cnccn3)C(C(=O)NC3CCCCC3)c3cccs3)cc2)C1 (configuration not stated) | 13.2%
CC(C)(C)NS(=O)(=O)CC12CCC(CC1=O)C2(C)C (configuration not stated) | -13.3%
CN1CCN(c2ccc(NC(=O)c3cc(Cl)c4c(c3)OCCO4)cc2)CC1 | -0.01%
COC(=O)c1ccc(N2CCOCC2)c(NC(=O)c2ccc3c(c2)OCCO3)c1 | 9.1%
CCOC(=O)CSc1nnc(NC(=O)c2cccc(S(=O)(=O)N3CCCCC3)c2)s1 | -28.5%
CN1C2CCC1CC(NC(=O)c1ccc([N+](=O)[O-])cc1)C2 (configuration not stated) | -5.81%
Cn1sc(=O)c2cc(S(=O)(=O)NC3CC3)ccc21 | 66.3% (active)
CC1CN(C(=S)Nc2ccc(S(N)(=O)=O)cc2)CC(C)O1 (configuration not stated) | 13.9%
O=C(CNS(=O)(=O)c1ccc(Br)s1)N1CCN(C(=O)c2ccco2)CC1 | -12.2%
CCCCOP(=O)(c1ccc(N(C)C)cc1)C(O)c1cc(OC)ccc1OC (configuration not stated) | 10.8%

Compound | inhibition
CCOc1c2ccc(C(=O)NCc3ccc(OC(F)(F)F)cc3)cc2nn1C | 1.65%
O=C(O)C1CCN(c2ccc([N+](=O)[O-])cc2[N+](=O)[O-])CC1 | -6.12%
COc1cccc(-n2c(=S)sc3c(=O)n(-c4ccccc4C)c(SCC(=O)O)nc32)c1 | -2.42%
COc1ccc(N2CCN(S(=O)(=O)c3cc(Br)cnc3N)CC2)cc1 | -12.2%
COc1ccc(Nc2ccc3ccccc3c2)cc1 | 53.2%
Cc1ccc(OCCOCCOc2ccc(Br)cc2/C=N\NC(=O)c2ccncc2)cc1 | 40.5%
Cc1ccc(C2CC(c3cccc(Br)c3)n3nc(N)nc3N2)cc1 (configuration not stated) | 18%
O=C(CC1Oc2ccccc2NC1=O)NCCCN1CCN(Cc2ccccc2)CC1 (configuration not stated) | 17.8%
O=C1NC(=Nc2ccc(Cl)cc2)SC1Cc1cccc(Cl)c1Cl (configuration not stated) | -30.1%
CC(C)(C)NC(=O)NC(=O)COC(=O)C1c2ccccc2Oc2ccccc21 | -18.1%
C=CCOc1ccc(Cl)cc1CNCCCN1CCOCC1 | -22.9%
Cn1c(-c2sc3cc(C(F)(F)F)cnc3c2-c2ccccc2)n[nH]c1=S | 27.8%
COc1ccc(OCc2nnc3n2N=C(c2ccccc2)C(CC(=O)O)S3)cc1 (configuration not stated) | 88.1% (active)
Cc1cc(Nc2ccc(Br)cc2)nc2ccccc12 | 86.8% (active)
CC1(c2ccc3ccccc3c2)NC(=O)N(CC(N)=O)C1=O (configuration not stated) | -14%
Cc1nc(N2CCOCC2)sc1C(=O)NN | 61.7% (active)
COc1ccc(C(=O)OC(C)C(=O)NC2CCCC2)cc1S(=O)(=O)N1CCOCC1 (configuration not stated) | -8.93%
CC(C)Oc1ccc(C(=O)NC(C)(C)CO)cc1 | -5.29%
Cc1c(-c2ccccc2)n[nH]c1C(=O)N=Nc1c(O)[nH]c2ccccc12 | 88.8% (active)
COc1ccc(CCn2c(NN=C3CCCC3)nc3c2c(=O)[nH]c(=O)n3C)cc1 | 77.3% (active)
O=C(OCC(=O)N1CCCCC1)c1ccc(OC(F)(F)F)cc1 | -6.53%
COc1ccc(Cl)cc1NC(=O)CN(C)C(=O)CCCc1c[nH]c2ccccc12 | 78.4% (active)
O=C(OCc1ccccc1)N1CCC2CC1c1ccc(-c3ccc4c(c3)OCO4)cc12 (configuration not stated) | 2.75%

Compound | inhibition
CCN(CCCCOC(=O)c1ccc(OC)c(OC)c1)C(C)Cc1ccc(OC)cc1 (configuration not stated) | -1.86%
CC(NC(=S)Nc1ccc(S(N)(=O)=O)cc1)c1ccc2c(c1)OCO2 (configuration not stated) | -1.17%
C#CCOCCOCCOCCNc1nc(N2CCN(C(=O)CCCCCCCCCCNC(=O)[C@H]([C@@H](C)CC)n3cc(CCCCN=C(N)N)nn3)CC2)nc(N2CCN(C(=O)CCCCCCCCCCNC(=O)[C@H](CO)n3cc(CCCSC)nn3)CC2)n1 | 44.4%
OC(CN=c1sc2ccccc2n1CC(O)COc1ccccc1)COc1ccccc1 (configuration not stated) | 22.7%
Clc1ccc(Nc2ccc3ccccc3n2)cc1 | 31.9%
O=C(Nc1cccc(Cl)c1)Nc1ccccc1NS(=O)(=O)c1cccs1 | -1.49%
COCc1cc(C)nc2sc3c(=O)n(-c4cccc5ccccc45)nnc3c12 | -2.51%
O=C(Nc1ccccc1C(=O)N1CCOCC1)C1CCC(=O)N1C1CCCC1 (configuration not stated) | -1.14%
C/C(=C\c1ccco1)CN1CCC(N2CCC(C(=O)N3CCOCC3)CC2)CC1 | -6.22%
COc1ccc(Cl)cc1C(=O)Nc1ccc(N(C)C(C)=O)cc1 | 7.67%
O=C(/C=C/c1ccco1)Nc1ccc(Oc2ccccc2)cc1 | 62.8% (active)
CC12CCCCC1=CC(=O)CC2 (configuration not stated) | 10.3%
O=C(NN=Cc1ccc2c(c1)CCC2)c1ccccc1O | -13.6%
Cc1ccccc1-c1cc(C(=O)NCc2cccs2)n(CC2CC(c3cccnc3)=NO2)n1 (configuration not stated) | 1.18%
O=C(Oc1c(-c2ccco2)oc2ccccc2c1=O)c1cccnc1 | -16.3%
CC(Sc1nnc(COc2ccccc2)n1-c1ccccc1)C(=O)O (configuration not stated) | -12.2%
COc1ccc(Nc2ncnc3sc(C)cc23)cc1 | 4.18%
CC1(OC(=O)CCc2ccccc2)C(=O)C=C2C=C(c3ccc(C#N)cc3)N(CCc3ccccn3)C=C2C1=O (configuration not stated) | 44.1%
N#Cc1ccccc1-n1c(N)c(C(=O)N2CCCC2)sc1=S | 60% (active)
C/C(CC(=O)NC(C)c1ccccc1)=N\NC(N)=S (configuration not stated) | 6.14%
Cc1ccc(-c2cc(C(=O)NCc3cn(C)nc3C)c3cc(Br)ccc3n2)cc1 | 3.11%
N#Cc1c(N)sc2c1CCN(C(=O)OCc1ccccc1)C2 | 42.3%
Cc1ccc(OCC(=O)Nc2ccccc2Sc2ccc(Cl)cc2)c([N+](=O)[O-])n1 | 99.2% (active)

Compound | inhibition
Cc1cc(-c2n[nH]c(=S)n2/N=C/C(Br)=C/c2ccccc2)n[nH]1 | 23.4%
CN1CCN(c2ccc(NC(=O)c3ccc4c(c3)OCCO4)cc2Cl)CC1 | 68.3% (active)
O=C(COC(=O)Cc1ccc(F)cc1)Nc1cc(S(=O)(=O)N2CCOCC2)ccc1N1CCCC1 | -0.28%
CS(=O)(=O)Nc1cccc(-c2cn3ccccc3n2)c1 | -10.9%
COc1ccc(Cl)cc1NC(=O)CCS(=O)(=O)c1ccc(Br)cc1 | 43%
COc1ccc2cc(-c3[nH]ncc3CNCCn3nc(C)cc3C)ccc2c1 | -4.25%
CN(C)CCCNC(=S)N1CCN(c2nc(-c3ccccc3)cs2)CC1 | 7.81%
COc1ccc(NC(=O)c2sc(N3CCOCC3)nc2-c2ccccc2)c(OC)c1 | 7.35%
CSc1ccc(S(=O)(=O)N2CCC(C(=O)NCc3ccncc3)CC2)cc1 | -30.2%
COc1cc(OC)c(C(=O)Nc2ccc(N(C)C)cc2)cc1OC | 70.5% (active)
CC1=CC(C)(C)Nc2ccc(OC(=O)CN3C(=O)C4CCCCC4C3=O)cc21 (configuration not stated) | 70.6% (active)
O=C(Cc1ccccc1)N/N=C/c1ccc(Cl)cc1Cl | 8.79%
Cc1ccc(-n2ncc(C(=O)NC3CC3)c2C2CCN(C(=O)OC(C)(C)C)CC2)c(C)c1 | -21.1%
COc1ccc(NC(=O)COC(=O)CNC(=O)C2CCCCC2)cc1 | -2.97%
O=C(O)/C=C\C(=O)Nc1ccc(OCc2ccccc2)cc1 | -24.5%
Cn1c(-c2ccco2)nc2cc3ccccc3cc21 | 60.5% (active)
Cc1ccc(NC(=O)Cn2sc3ccccc3c2=O)cc1 | 125% (active)
O=C(CSc1nc(Nc2ccccc2)nc(N2CCOCC2)n1)Nc1cc(Cl)ccc1O | 21.3%
O=S(=O)(NCC1CCCO1)c1ccc2ccccc2c1 (configuration not stated) | -2.51%
COc1cc(C=NNC(=O)c2cccnc2)ccc1OC(=O)c1ccccc1F | 0.22%
COCCOC(=O)c1sc(=S)n(CCOC)c1N | 25.1%
O=C(Nc1nnc(S(=O)(=O)N2CCCCCC2)s1)c1cccc(Br)c1 | 88.1% (active)
O=C(N/N=C\c1cccc(Br)c1)c1ccccc1-n1cccc1 | 77.6% (active)
